From PubChem BioAssay (Tox21)
Inconclusive results are not listed. The source made the active and inactive calls. Unless noted, the call rests on the fitted dose curve; in most records, active means well fitted curve in the direction sought with a large enough effect in the repeat runs; inconclusive means weak or mixed curves; inactive means no such curve, though single readings can be large; an effect the other way counts as inactive or inconclusive.

Tests used:
[1] = qHTS assay to identify small molecule agonists of the peroxisome proliferator-activated receptor delta (PPARd) signaling pathway - cell viability counter screen (AID 743211); further: on the % scale 0 is the no-effect control and ±100 the full control effect; nearly all actives have a fitted effect of over 55% in size
Outline: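 qHTS cell viability: PPARd-bla HEK293H; 17 h cpd, 37C; CellTiter-Glo, luminescence at 30 min RT.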

[2] = target: Peroxisome proliferator-activated receptor delta (Homo sapiens) (UniProt Q03181); assay: qHTS assay to identify small molecule agonists of the peroxisome proliferator-activated receptor delta (PPARd) signaling pathway (AID 743212; calls by dose curve;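 further: HEK293H cells with PPARd UAS beta-lactamase reporter GeneBLAzer system; on the % scale 0 is the no-effect control and ±100 the full control effect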)
Outline: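 Steps: seed PPARd-bla HEK293H cells; incubate 5 h, 37 C, 5% CO2; add compounds in DMSO; incubate, 37 C; add LiveBLAzer B/G FRET substrate; hold 2 h at room temperature; measure fluorescence.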

[3] = qHTS assay to identify small molecule agonists of the farnesoid-X-receptor (FXR) signaling pathway - cell viability counter screen (AID 743218); further: on the % scale 0 is the no-effect control and ±100 the full control effect; nearly all actives have a fitted effect of over 45% in size
Outline: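 Quantitative HTS counter screen measuring ATP-based viability via CellTiter-Glo luminescence in HEK 293T cells carrying a UAS-driven beta-lactamase reporter, after 16 h compound exposure at 37 C.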

[4] = qHTS assay to identify small molecule antagonists of the farnesoid-X-receptor (FXR) signaling pathway - cell viability counter screen (AID 743221; active means well fitted cell-killing curve with a large enough effect in the repeat runs, not every such curve was filed as active; further: on the % scale 0 is the no-effect control and ±100 the full control effect; nearly all actives have a fitted effect of over 50% in size)
Outline: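 After a 5 h settling period, FXR-bla HEK 293T cells receive compound and chenodeoxycholic acid (50 uM final) and incubate 16 h at 37 C; CellTiter-Glo luminescence, read after 30 min at room temperature, reports cell viability.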

[5] = target: Vitamin D3 receptor (Homo sapiens) (UniProt P11473); assay: qHTS assay to identify small molecule agonists of the vitamin D receptor (VDR) signaling pathway (AID 743222; calls by dose curve; further: on the % scale 0 is the no-effect control and ±100 the full control effect)
Outline: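 Tox21 cell reporter format: VDR-bla line, 16 h compound exposure in 5% CO2 at 37C, then fluorescence intensity after 2 h with LiveBLAzer B/G FRET substrate.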

[6] = qHTS assay to identify small molecule agonists of the vitamin D receptor (VDR) signaling pathway - cell viability counter screen (AID 743224); further: series mostly up to about 63 µM; on the % scale 0 is the no-effect control and ±100 the full control effect; nearly all actives have a fitted effect of over 50% in size
Outline: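 CellTiter-Glo viability readout on VDR-bla cells, measured after 16 h of compound treatment at 37C in the same wells.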

[7] = qHTS assay to identify small molecule antagonists of the vitamin D receptor (VDR) signaling pathway - cell viability counter screen (AID 743225); further: on the % scale 0 is the no-effect control and ±100 the full control effect; nearly all actives have a fitted effect of over 50% in size
Outline: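 Parallel cytotoxicity test: VDR-UAS-bla HEK 293T, 3 nM (final) 1-alpha,25-dihydroxyvitamin D3 with test compound, 16 h, 37C. Endpoint is CellTiter-Glo luminescence in the same wells.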

[8] = qHTS assay to identify small molecule agonists of the NFkB signaling pathway (AID 1159509; active means well fitted curve in the direction sought with a large enough effect in the signal ratio in the repeat runs, not every such curve was filed as active; the % refers to the signal ratio; further: series mostly up to about 61 µM; on the % scale 0 is the no-effect control and ±100 the full control effect)
Outline: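 Readout: FRET fluorescence, 405 nm excitation, 460/530 nm emission; beta-lactamase expression disrupts FRET. Cells: ME-180 stably carrying NF-kB-driven bla reporter. Compound exposure 5 hr, 37 C, 5% CO2.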

[9] = qHTS assay to identify small molecule agonists of the NFkB signaling pathway - cell viability counter screen (AID 1159515; calls by dose curve; further: series mostly up to about 61 µM; on the % scale 0 is the no-effect control and ±100 the full control effect; nearly all actives have a fitted effect of over 55% in size)
Outline: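 Tox21 library compounds were tested for cytotoxicity against NFkB-bla ME-180 cells during a 5 hr exposure at 37 C. CellTiter-Glo luminescence served as the viability read-out.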

[10] = qHTS assay to identify small molecule agonists of the endoplasmic reticulum stress response signaling pathway (AID 1159516; active means well fitted activation curve with a large enough effect in the signal ratio in the repeat runs, not every such curve was filed as active; the % refers to the signal ratio; further: on the % scale 0 is the no-effect control and ±100 the full control effect)
Outline: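 Fluorescence at 460 and 530 nm (405 nm excitation) reports beta-lactamase from an ER stress response element in HeLa cells treated 5 hr at 37 C.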

[11] = qHTS assay to identify small molecule agonists of the endoplasmic reticulum stress response signaling pathway - cell viability counter screen (AID 1159517; calls by dose curve; further: series mostly up to about 61 µM; on the % scale 0 is the no-effect control and ±100 the full control effect; nearly all actives have a fitted effect of over 50% in size)
Outline: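 After overnight attachment, ESRE-bla HeLa cells were treated with Tox21 library compounds for 5 hr. CellTiter-Glo luminescence, read 30 min post-addition at room temperature, reported viability.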

[12] = qHTS assay to identify small molecule antagonists of the retinoid-related orphan receptor gamma (ROR-gamma) signaling pathway - cell viability counter screen (AID 1159520)
Outline: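 Cytotoxicity was read from cellular ATP (CellTiter-Glo luminescence) after 16 hr at 37 C with 1 uM doxycycline induction. The inducer was added 2 hr after compound transfer to Tet-on ROR gamma CHO cells.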

[13] = target: Nuclear receptor ROR-gamma (Homo sapiens) (UniProt P51449); assay: qHTS assay to identify small molecule antagonists of the retinoid-related orphan receptor gamma (ROR-gamma) signaling pathway (AID 1159521)
Outline: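 Decreased RORE-driven luciferase luminescence indicates antagonism. Tet-on RORγ CHO cells received compound, then 1 uM final doxycycline 2 h later; signal read after 16 h incubation.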

[14] = qHTS assay to identify small molecule agonists of the AP-1 signaling pathway - cell viability counter screen (AID 1159525; calls by dose curve; further: nearly all actives have a fitted effect of over 55% in size)
Outline: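 Intracellular ATP by Cell Titer Glo luminescence (30 min, RT) in the same ME-180 AP-1-bla wells after the 5 h compound exposure at 37 °C. Normalised to tetra n-octyl ammonium bromide and DMSO controls.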

[15] = qHTS assay to identify small molecule agonists of the AP-1 signaling pathway (AID 1159526; calls by dose curve; further: on the % scale 0 is the no-effect control and ±100 the full control effect)
[16] = target: Peroxisome proliferator-activated receptor delta (Homo sapiens) (UniProt Q03181); assay: qHTS assay to identify small molecule antagonists of the peroxisome proliferator-activated receptor delta (PPARd) signaling pathway (AID 743215; active means well fitted inhibition curve with a large enough effect in the signal ratio in the repeat runs, not every such curve was filed as active; the % refers to the signal ratio)
Outline: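 Here, a reporter line (HEK293H, beta-lactamase under a UAS) measures PPARd signaling. Compounds are tested against agonist L165041 at 300 nM final concentration over 17 h at 37 C, with fluorescence read after substrate.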

[17] = qHTS assay to identify small molecule antagonists of the peroxisome proliferator-activated receptor delta (PPARd) signaling pathway - cell viability counter screen (AID 743213)
Outline: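 PPARd-bla HEK293H cells were treated with compounds plus agonist L165041 (300 nM final) for 17 h at 37 C. Viability was then read in the same wells by CellTiter-Glo luminescence after 30 min at room temperature.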

[18] = target: Vitamin D3 receptor (Homo sapiens) (UniProt P11473); assay: qHTS assay to identify small molecule antagonists of the vitamin D receptor (VDR) signaling pathway (AID 743223; active means well fitted inhibition curve with a large enough effect in the signal ratio in the repeat runs, not every such curve was filed as active; the % refers to the signal ratio; further: on the % scale 0 is the no-effect control and ±100 the full control effect)
Outline: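 Reporter line VDR-bla; stimulus 1alpha,25-(OH)2 vitamin D3, 3 nM final; compound co-addition, 16 h 37C/5% CO2; LiveBLAzer B/G substrate 2 h RT; fluorescence intensity.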

[19] = target: Bile acid receptor (Homo sapiens) (UniProt Q96RI1); assay: qHTS assay to identify small molecule antagonists of the farnesoid-X-receptor (FXR) signaling pathway (AID 743217; active means well fitted inhibition curve with a large enough effect in the signal ratio in the repeat runs, not every such curve was filed as active; the % refers to the signal ratio; further: on the % scale 0 is the no-effect control and ±100 the full control effect)
Outline: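 Test compounds are pin-transferred onto FXR-bla HEK 293T cells, then chenodeoxycholic acid is added at 50 uM final. After 16 h at 37 °C, LiveBLAzer B/G substrate is applied for 2 h at room temperature and fluorescence read.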

[20] = target: Bile acid receptor (Homo sapiens) (UniProt Q96RI1); assay: qHTS assay to identify small molecule agonists of the farnesoid-X-receptor (FXR) signaling pathway (AID 743220; active means well fitted activation curve with a large enough effect in the signal ratio in the repeat runs, not every such curve was filed as active; the % refers to the signal ratio; further: on the % scale 0 is the no-effect control and ±100 the full control effect)
Outline: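 FXR-UAS-bla HEK 293T cells carrying a UAS-driven beta-lactamase reporter were plated for 5 h at 37C/5% CO2, then exposed to DMSO-dissolved Tox21 10K compounds for 16 h at 37C. A LiveBLAzer B/G FRET substrate was loaded for 2 h at room temperature before fluorescence reading.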

Sequence of Vitamin D3 receptor (Homo sapiens) (P11473 whole entry, looked up): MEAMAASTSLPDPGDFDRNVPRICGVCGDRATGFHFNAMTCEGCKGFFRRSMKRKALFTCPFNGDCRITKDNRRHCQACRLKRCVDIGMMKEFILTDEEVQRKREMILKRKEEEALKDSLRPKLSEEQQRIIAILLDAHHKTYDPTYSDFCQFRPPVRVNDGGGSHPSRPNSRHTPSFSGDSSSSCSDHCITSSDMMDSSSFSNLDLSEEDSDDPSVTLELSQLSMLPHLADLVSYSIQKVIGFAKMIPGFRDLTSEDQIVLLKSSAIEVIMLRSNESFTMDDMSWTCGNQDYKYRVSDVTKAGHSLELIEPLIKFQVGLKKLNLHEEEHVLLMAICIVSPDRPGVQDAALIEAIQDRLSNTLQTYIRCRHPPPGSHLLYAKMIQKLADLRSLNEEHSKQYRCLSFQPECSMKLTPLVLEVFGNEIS
Sequence of Peroxisome proliferator-activated receptor delta (Homo sapiens) (Q03181 whole entry, looked up): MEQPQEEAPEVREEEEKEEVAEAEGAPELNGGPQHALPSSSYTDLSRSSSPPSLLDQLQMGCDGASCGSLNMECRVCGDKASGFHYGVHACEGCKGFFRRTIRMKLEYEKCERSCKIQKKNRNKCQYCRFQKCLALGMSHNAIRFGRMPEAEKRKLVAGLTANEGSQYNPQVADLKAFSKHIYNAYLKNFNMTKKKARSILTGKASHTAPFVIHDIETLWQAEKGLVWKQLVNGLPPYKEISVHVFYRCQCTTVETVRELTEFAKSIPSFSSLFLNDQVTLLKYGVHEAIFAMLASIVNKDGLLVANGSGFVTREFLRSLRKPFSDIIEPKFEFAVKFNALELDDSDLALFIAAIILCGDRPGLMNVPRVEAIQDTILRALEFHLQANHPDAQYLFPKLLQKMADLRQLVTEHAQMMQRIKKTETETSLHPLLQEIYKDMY
Sequence of Bile acid receptor (Homo sapiens) (Q96RI1 whole entry, looked up): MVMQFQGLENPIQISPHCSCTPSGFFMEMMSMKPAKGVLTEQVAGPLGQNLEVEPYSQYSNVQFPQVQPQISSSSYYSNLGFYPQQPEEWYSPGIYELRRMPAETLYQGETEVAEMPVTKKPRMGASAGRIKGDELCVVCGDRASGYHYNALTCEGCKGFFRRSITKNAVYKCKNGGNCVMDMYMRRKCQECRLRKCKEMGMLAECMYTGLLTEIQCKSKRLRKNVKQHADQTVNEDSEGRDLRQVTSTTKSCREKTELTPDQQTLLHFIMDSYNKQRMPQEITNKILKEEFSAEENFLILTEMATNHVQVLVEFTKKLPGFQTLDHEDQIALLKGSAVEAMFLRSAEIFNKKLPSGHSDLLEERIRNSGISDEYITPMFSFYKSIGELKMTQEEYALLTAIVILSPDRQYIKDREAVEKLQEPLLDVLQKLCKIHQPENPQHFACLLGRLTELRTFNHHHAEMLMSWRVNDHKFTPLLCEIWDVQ

CCCCCCC1(C)CCC(=O)O1 (configuration not stated)
inactive: outcome [1] | outcome [2] | outcome [3] | outcome [4] | outcome [5] | outcome [6] | outcome [7] | outcome [8] | outcome [9] | outcome [10] | outcome [11] | outcome [12] | outcome [13] | outcome [14] | outcome [15]

COc1cc2c(cc1OC)CN(C(=O)[C@H](C)N[C@@H](CCc1ccccc1)C(=O)O)[C@H](C(=O)O)C2
inactive: outcome [1] | outcome [2] | outcome [16] | outcome [3] | outcome [4] | outcome [7] | outcome [8] | outcome [9] | outcome [10] | outcome [11] | outcome [12] | outcome [13] | outcome [14] | outcome [15]

N[C@@H](CSCCCO)C(=O)O
inactive: outcome [1] | outcome [17] | outcome [16] | outcome [4] | outcome [5] | outcome [18] | outcome [6] | outcome [7] | outcome [8] | outcome [9] | outcome [10] | outcome [11] | activity, negative = cytotoxicity [12] 0.802% [at 19 µM] | activity change, negative = inhibition [13] 25% [at 19 µM] | viability change, negative = cytotoxic [14] 8.07% [at 15.8 µM] | activation [15] 5.26% [at 15.8 µM]

Cn1c(=O)c2c(ncn2CCO)n(C)c1=O
inactive: outcome [1] | outcome [2] | outcome [16] | outcome [3] | outcome [4] | outcome [5] | outcome [6] | outcome [7] | outcome [8] | outcome [9] | outcome [10] | outcome [11] | outcome [12] | outcome [13] | outcome [14] | outcome [15]

CC(=O)O[Si](C)(OC(C)=O)OC(C)=O
inactive: outcome [1] | outcome [2] | outcome [16] | outcome [4] | outcome [6] | outcome [7] | outcome [8] | outcome [9] | outcome [10] | outcome [11] | outcome [12] | outcome [13] | outcome [14] | outcome [15]

CC(C)Nc1ccccc1
inactive: outcome [1] | outcome [2] | outcome [16] | outcome [3] | outcome [5] | outcome [18] | outcome [6] | outcome [7] | outcome [8] | outcome [9] | outcome [10] | outcome [11] | outcome [12] | outcome [13] | outcome [14] | outcome [15]

CCC(=O)c1c(O)cc(O)cc1O
inactive: outcome [1] | outcome [17] | outcome [19] | outcome [3] | outcome [20] | outcome [4] | outcome [6] | outcome [7] | outcome [8] | outcome [9] | outcome [10] | outcome [11] | outcome [12] | outcome [13] | outcome [14] | outcome [15]

c1ccc(B(c2ccccc2)c2ccccc2)cc1
inactive: outcome [1] | outcome [2] | outcome [19] | outcome [3] | outcome [20] | outcome [5] | outcome [18] | outcome [7] | outcome [8] | outcome [9] | outcome [10] | outcome [11] | outcome [12] | outcome [13] | outcome [14] | outcome [15]

CCCCCC/C=C/C(=O)OC
inactive: outcome [1] | outcome [20] | outcome [4] | outcome [5] | outcome [18] | outcome [6] | outcome [7] | outcome [8] | outcome [9] | outcome [10] | outcome [11] | outcome [12] | outcome [13] | outcome [14] | outcome [15]

CC1=C(O)C(=O)C(C)O1 (configuration not stated)
inactive: outcome [1] | outcome [2] | outcome [16] | outcome [19] | outcome [20] | outcome [7] | outcome [8] | outcome [9] | outcome [10] | outcome [11] | outcome [12] | outcome [13] | outcome [14] | outcome [15]
